The results in this text go back to PubChem BioAssay (EPA / NIEHS).

Test [1] addresses Retinoic acid receptor RXR-alpha (Homo sapiens) (UniProt P19793). As to the kind of experiment: ATG_RXRa_TRANS: Attagene TRANS-FACTORIAL HepG2 Assay for human Retinoid X Receptor alpha (RXRa) (AID 2283012; active = hit-call score of the fitted dose curve at least 0.9, where 1 is the maximum). Summed up:
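HepG2 cells transiently transfected with multiplexed GAL4-UAS reporter units and chimeric NR-GAL4 fusions, dosed 24 h. Reporter mRNA measured by RT-PCR, FAM labelling, HpaI digestion and capillary electrophoresis; gain-of-signal fitted relative to DMSO baseline.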

Test [2] concerns the target human Thyroid Receptor alpha (THRa1), THRA (gene 7067) (UniProt P10827). Nature of the test: ATG_THRa1_TRANS: Attagene TRANS-FACTORIAL HepG2 Assay for human Thyroid Receptor alpha (THRa1) (AID 2283014; active = hit-call score of the fitted dose curve at least 0.9, where 1 is the maximum). Summed up:
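Reporter transcript induction, read by capillary electrophoresis of 6-FAM-labelled RT-PCR products, reflects activity of a transfected THRa1-Gal4 fusion in HepG2 liver cells. Cells were dosed for 24 h; activity was fitted in the positive direction against DMSO.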

Read-out in test [3]: E-selectin (Homo sapiens) (UniProt P16581)
As to the kind of experiment: BSK_3C_Eselectin: BioMAP Diversity Plus: 3C Assay for Eselectin Biomarker Activity (AID 2283015).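 Also: cell surface E-selectin protein quantified by ELISA 24 h after dosing.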 Conditions: primary human endothelial cells (HUVEC); actives raise or lower the signal. Summed up:
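ELISA read-out of E-selectin on endothelial monolayers after 24 h chemical treatment. Human umbilical vein primary cells served as the system, with DMSO defining baseline activity for bidirectional fitting.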

Read-out in test [4]: Interleukin-1 alpha (IL1a), IL1A (gene 3552)
Nature of the test: BSK_BE3C_IL1a: BioMAP Diversity Plus: BE3C Assay for Interleukin-1 alpha (IL1a) Biomarker Activity (AID 2283016). Conditions: primary human bronchial epithelial cells; actives raise or lower the signal. Summed up:
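Human primary bronchial epithelial cells (BE3C system) were dosed with compound and IL-1a measured by ELISA 24 h later. Activity was fitted bidirectionally against DMSO baseline; cytotoxicity was tracked in parallel cultures by SRB total-protein staining.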

Read-out in test [5]: Monocyte Chemoattractant Protein-1 (MCP1), CCL2 (gene 6347)
As to the kind of experiment: BSK_3C_MCP1: BioMAP Diversity Plus: 3C Assay for Monocyte Chemoattractant Protein-1 (MCP1) Biomarker Activity (AID 2283017). Conditions: primary human endothelial cells (HUVEC); actives raise or lower the signal. The procedure, abridged:
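ELISA read-out of MCP-1 from human umbilical vein endothelial cell cultures harvested 24 h post-dosing. Gain or loss of signal was fitted relative to DMSO.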

Read-out in test [6]: Monocyte Chemoattractant Protein-1 (MCP1), CCL2 (gene 6347)
Nature of the test: BSK_4H_MCP1: BioMAP Diversity Plus: 4H Assay for Monocyte Chemoattractant Protein-1 (MCP1) Biomarker Activity (AID 2283018). The note with it: primary human endothelial cells (HUVEC); actives raise or lower the signal. The procedure, abridged: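 Human umbilical vein endothelial cells (4H system) dosed with chemical; MCP-1 measured by ELISA 24 h after dosing. Bidirectional curve fitting against DMSO negative control as baseline; parallel SRB total-protein staining tracks overt cytotoxicity.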

Read-out in test [7]: Human Leukocyte Antigen - DR isotype (HLADR), HLA-DRA (gene 3122)
Nature of the test: BSK_3C_HLADR: BioMAP Diversity Plus: 3C Assay for Human Leukocyte Antigen - DR isotype (HLADR) Biomarker Activity (AID 2283019). Conditions: primary human endothelial cells (HUVEC); actives raise or lower the signal. The procedure, abridged: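 ELISA readout of surface HLA-DR on human umbilical vein endothelium, taken 24 h after chemical treatment. Gain- and loss-of-signal were both fitted relative to DMSO.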

Read-out in test [8]: Interleukin-8 (IL8), CXCL8 (gene 3576)
Nature of the test: BSK_3C_IL8: BioMAP Diversity Plus: 3C Assay for Interleukin-8 (IL8) Biomarker Activity (AID 2283020). Conditions: primary human endothelial cells (HUVEC); actives raise or lower the signal. The procedure, abridged: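 Primary human umbilical vein endothelial cells (3C system) were exposed to test chemical for 24 h, then IL-8 was quantified by ELISA. Responses were fitted bidirectionally against DMSO vehicle as baseline.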

For test [9], the target named is human Vitamin D Receptor (VDR), VDR (gene 7421) (UniProt P11473). Nature of the test: ATG_VDR_TRANS: Attagene TRANS-FACTORIAL HepG2 Assay for human Vitamin D Receptor (VDR) (AID 2283022; active = hit-call score of the fitted dose curve at least 0.9, where 1 is the maximum). Summed up: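 Steps: transfect HepG2 with GAL4-UAS-driven reporter constructs; dose compounds 24 h; isolate RNA, reverse-transcribe, PCR-amplify with 6-FAM-labelled primer extension and HpaI digestion; quantify fragments by capillary electrophoresis relative to DMSO.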
Chain of human Vitamin D Receptor (VDR), VDR (gene 7421) (P11473 whole entry, looked up, the tested form may be a part): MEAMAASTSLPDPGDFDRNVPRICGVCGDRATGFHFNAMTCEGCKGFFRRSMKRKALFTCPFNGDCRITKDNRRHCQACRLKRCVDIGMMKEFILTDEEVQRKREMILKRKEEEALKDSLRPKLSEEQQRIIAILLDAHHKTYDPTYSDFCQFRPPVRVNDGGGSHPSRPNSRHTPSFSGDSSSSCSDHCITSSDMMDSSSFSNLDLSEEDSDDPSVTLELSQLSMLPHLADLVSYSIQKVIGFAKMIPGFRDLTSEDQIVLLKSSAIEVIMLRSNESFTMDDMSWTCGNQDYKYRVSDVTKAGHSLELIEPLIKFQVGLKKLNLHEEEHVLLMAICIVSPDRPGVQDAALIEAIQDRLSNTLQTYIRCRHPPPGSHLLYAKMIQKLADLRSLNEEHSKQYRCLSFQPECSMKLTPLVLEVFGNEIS

A short description of test [10]: BSK_3C_SRB: Viability Assessment in the BioMAP Diversity Plus: 3C Assay (AID 2283023).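 Also: fitted both ways against DMSO so a hit may be signal rise or drop.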 Conditions: primary human endothelial cells (HUVEC). Summed up: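 Absorbance at 560 nm of sulforhodamine B-stained (0.1%) total protein served as a cytotoxicity readout in human umbilical vein endothelial cells, 24 h after chemical treatment. Signal was fitted bidirectionally relative to DMSO.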

Read-out in test [11]: Matrix Metallopeptidase 1 (MMP1), MMP1 (gene 4312)
As to the kind of experiment: BSK_BE3C_MMP1: BioMAP Diversity Plus: BE3C Assay for Matrix Metallopeptidase 1 (MMP1) Biomarker Activity (AID 2283024). Conditions: primary human bronchial epithelial cells; actives raise or lower the signal. Summed up:
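Primary human bronchial epithelial cells were dosed with test chemicals, and MMP1 levels were measured by ELISA 24 h later. Data were fitted bidirectionally against DMSO as the negative control and activity baseline.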

Read-out in test [12]: Pselectin, SELP (gene 6403)
As to the kind of experiment: BSK_4H_Pselectin: BioMAP Diversity Plus: 4H Assay for Pselectin Biomarker Activity (AID 2283026). Conditions: primary human endothelial cells (HUVEC); actives raise or lower the signal. The procedure, abridged: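 Primary human umbilical vein endothelial cells were exposed to test chemical for 24 h, then cell-surface P-selectin was quantified by ELISA. Activity was fitted bidirectionally against DMSO as negative control and baseline.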

A short description of test [13]: BSK_4H_SRB: Viability Assessment in the BioMAP Diversity Plus: 4H Assay (AID 2283027).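 Also: cells exposed to compound for 24 h before staining.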 Conditions: primary human endothelial cells (HUVEC). Summed up: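 Absorbance at 560 nm of SRB-stained total protein served as the viability read-out in confluent primary human umbilical vein endothelium 24 h after chemical treatment. Curves were fitted bidirectionally against DMSO as negative control.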

A short description of test [14]: BSK_BE3C_SRB: Viability Assessment in the BioMAP Diversity Plus: BE3C Assay (AID 2283028). The note with it: primary human bronchial epithelial cells. The procedure, abridged:
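Cells (human bronchial epithelial, primary) are treated with chemicals, and after 24 h the parallel cultures are fixed in 10% TCA. These are then stained with 0.1% SRB and read at 560 nm. Gain or loss of signal is fitted relative to DMSO.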

Read-out in test [15]: Thrombomodulin, THBD (gene 7056)
Nature of the test: BSK_3C_Thrombomodulin: BioMAP Diversity Plus: 3C Assay for Thrombomodulin Biomarker Activity (AID 2283029). Conditions: primary human endothelial cells (HUVEC); actives raise or lower the signal. Summed up: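 Primary human umbilical vein endothelial cells (3C system) were exposed to chemical for 24 h, then thrombomodulin levels were measured by ELISA. Activity was fitted bidirectionally against the DMSO negative control as baseline.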

Read-out in test [16]: Urokinase-type plasminogen activator receptor (uPAR), PLAUR (gene 5329)
As to the kind of experiment: BSK_4H_uPAR: BioMAP Diversity Plus: 4H Assay for Urokinase-type plasminogen activator receptor (uPAR) Biomarker Activity (AID 2283030). The note with it: primary human endothelial cells (HUVEC); actives raise or lower the signal. The procedure, abridged: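 Cell-surface uPAR ELISA signal, measured 24 h after dosing human umbilical vein endothelial cells, was analyzed with bidirectional fitting relative to DMSO. Parallel SRB staining of total protein tracked overt cytotoxicity.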

Read-out in test [17]: Vascular endothelial growth factor receptor 2 (Homo sapiens) (UniProt P35968)
As to the kind of experiment: BSK_4H_VEGFRII: BioMAP Diversity Plus: 4H Assay for Vascular endothelial growth factor receptor 2 (VEGFR2) Biomarker Activity (AID 2283031). Conditions: primary human endothelial cells (HUVEC); actives raise or lower the signal. The procedure, abridged:
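ELISA read-out of VEGFRII in primary human umbilical vein endothelium, taken 24 h after chemical treatment. Responses are expressed relative to DMSO, with bidirectional fitting.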

Read-out in test [18]: Human Leukocyte Antigen - DR isotype (HLADR), HLA-DRA (gene 3122)
As to the kind of experiment: BSK_BE3C_HLADR: BioMAP Diversity Plus: BE3C Assay for Human Leukocyte Antigen - DR isotype (HLADR) Biomarker Activity (AID 2283032). Conditions: primary human bronchial epithelial cells; actives raise or lower the signal. Summed up: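 Human primary bronchial epithelial cells in the BE3C system were exposed to chemicals for 24 h, after which HLA-DR levels were quantified by ELISA. Activity was fitted bidirectionally, gain or loss of signal, against DMSO as negative control and baseline.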

For orientation: AC50 means the midpoint of the concentration-response curve, whichever way the signal moves.

Values joined by “and” are separate entries in the source; they are usually repeats but may differ in a detail not shown here. Identical values can stand only once. Inconclusive results are not listed. Active and inactive are the calls of the source. The calls were made as follows, unless noted: active = hit-call score of the fitted dose curve at least 0.9, where 1 is the maximum; inactive = score below 0.9.

Chain of Retinoic acid receptor RXR-alpha (Homo sapiens) (P19793 whole entry, looked up, the tested form may be a part): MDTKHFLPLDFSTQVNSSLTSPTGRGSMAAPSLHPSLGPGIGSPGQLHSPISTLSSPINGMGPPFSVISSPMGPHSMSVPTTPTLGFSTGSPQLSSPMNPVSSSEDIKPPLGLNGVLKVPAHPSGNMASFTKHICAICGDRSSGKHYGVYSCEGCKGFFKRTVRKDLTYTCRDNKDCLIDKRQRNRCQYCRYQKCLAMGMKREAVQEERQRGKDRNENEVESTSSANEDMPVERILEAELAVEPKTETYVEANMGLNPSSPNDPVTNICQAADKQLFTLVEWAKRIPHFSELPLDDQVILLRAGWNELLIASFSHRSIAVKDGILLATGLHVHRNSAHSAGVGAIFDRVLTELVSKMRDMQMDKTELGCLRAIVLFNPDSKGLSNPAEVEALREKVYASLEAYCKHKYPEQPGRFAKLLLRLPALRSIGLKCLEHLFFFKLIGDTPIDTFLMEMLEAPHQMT
Chain of human Thyroid Receptor alpha (THRa1), THRA (gene 7067) (P10827 whole entry, looked up, the tested form may be a part): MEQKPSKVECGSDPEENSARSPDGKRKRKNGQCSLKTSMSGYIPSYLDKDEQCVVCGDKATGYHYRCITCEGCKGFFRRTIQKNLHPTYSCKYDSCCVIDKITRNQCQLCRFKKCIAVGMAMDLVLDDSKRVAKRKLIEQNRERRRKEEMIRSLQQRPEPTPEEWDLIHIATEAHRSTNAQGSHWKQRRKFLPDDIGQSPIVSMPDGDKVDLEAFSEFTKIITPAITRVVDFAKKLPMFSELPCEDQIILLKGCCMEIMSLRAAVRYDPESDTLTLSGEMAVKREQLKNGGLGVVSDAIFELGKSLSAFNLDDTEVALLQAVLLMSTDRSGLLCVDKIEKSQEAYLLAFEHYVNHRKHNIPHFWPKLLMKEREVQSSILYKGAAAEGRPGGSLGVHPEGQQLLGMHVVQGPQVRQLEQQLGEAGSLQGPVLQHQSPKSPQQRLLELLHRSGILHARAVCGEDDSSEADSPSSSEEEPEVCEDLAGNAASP
Chain of E-selectin (Homo sapiens) (P16581 whole entry, looked up): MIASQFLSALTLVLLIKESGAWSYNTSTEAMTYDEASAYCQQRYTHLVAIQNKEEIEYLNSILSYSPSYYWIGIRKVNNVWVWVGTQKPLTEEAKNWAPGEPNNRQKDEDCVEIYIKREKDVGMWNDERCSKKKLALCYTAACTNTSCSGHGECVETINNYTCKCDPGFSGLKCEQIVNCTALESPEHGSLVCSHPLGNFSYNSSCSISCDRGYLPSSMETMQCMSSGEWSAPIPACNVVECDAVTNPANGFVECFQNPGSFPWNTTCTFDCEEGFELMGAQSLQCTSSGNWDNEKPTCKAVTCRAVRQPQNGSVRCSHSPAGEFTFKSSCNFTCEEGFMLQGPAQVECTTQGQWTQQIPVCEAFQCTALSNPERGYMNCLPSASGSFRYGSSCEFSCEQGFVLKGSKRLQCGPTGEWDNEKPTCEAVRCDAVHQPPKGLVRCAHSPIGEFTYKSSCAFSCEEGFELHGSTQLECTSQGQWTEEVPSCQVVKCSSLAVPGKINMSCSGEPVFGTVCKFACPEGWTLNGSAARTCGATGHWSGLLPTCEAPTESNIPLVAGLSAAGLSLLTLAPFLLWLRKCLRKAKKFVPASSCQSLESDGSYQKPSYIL

In the case of `C=CCOC(=O)CCC1CCCCC1`, the outcome in test [1], in test [2], in test [3], in test [4], in test [5] and in [6] was inactive. In addition, the result in test [7], in test [8], in test [9], in test [10], in [11] and in test [12] was inactive. Also, the outcome in test [13], in test [14], in [15], in test [16] and in test [17] was inactive.
As to `CC(C)=CCO`, the outcome in test [1], in test [2] and in test [9] was inactive.
For the molecule `CC(=O)C(C)=O`, the molecule was called inactive in test [1] and in test [9].
On to `CCCCc1ccc(N)cc1`, for which the call in test [1] and in test [9] was inactive.
Regarding `CC(=O)Nc1ccc(C)cc1C`, the molecule was called inactive in test [1], in test [2] and in test [9].
Take `CC(C)Oc1ccccc1O`: the outcome in test [1], in [2], in test [3], in [4], in [5] and in [6] was inactive. The outcome in test [7], in test [8], in [10], in test [11], in [12] and in [13] was inactive. The outcome in [14], in test [15], in test [16] and in test [17] was inactive.
With `Nc1cccc(S(=O)(=O)c2cccc(N)c2)c1`, the outcome in test [1], in test [2] and in [9] was inactive.
For `CC(CCO)CCCC(C)(C)O` (stereo not drawn), the call in test [1], in [2] and in test [9] was inactive.
`CC(=O)[C@H]1CC[C@H]2[C@@H]3CC=C4C[C@@H](O)CC[C@]4(C)[C@H]3CC[C@]12C`: the molecule was classed as inactive in [1], in [2], in [3], in test [4], in [5] and in test [6]. Further, the result in test [7], in test [8], in [11], in test [12], in test [13] and in test [14] was inactive. In addition, the result in test [15], in test [16] and in test [17] was inactive. The AC50 in [10] is 11.1 µM (active) and 7.02 µM (active).
As to `OC[C@H]1O[C@H](O[C@]2(CCl)O[C@H](CCl)[C@@H](O)[C@@H]2O)[C@H](O)[C@@H](O)[C@H]1Cl`, the molecule was classed as inactive in [1], in test [2], in test [3], in test [4], in test [5] and in test [6]. In addition, the result in [7], in test [8], in [9], in test [10], in test [11] and in test [12] was inactive. The result in [13], in [14], in test [15], in test [16], in [17] and in [18] was inactive.
`CC1=CCC(O)(C(C)C)CC1` (stereo not drawn): the molecule was classed as inactive in test [1], in test [2] and in test [9].
For `C=C(C)C(=O)NCCCN(C)C`, the outcome in [1], in [2] and in test [9] was inactive.
On to `Cc1ccc2ccccc2n1`, for which the molecule was called inactive in test [1], in test [2] and in test [9].
Take `NC(N)=NC(=O)c1nc(Cl)c(N)nc1N`: the molecule was classed as inactive in test [1], in test [2] and in test [9].
Take `CCCC(=O)OCCC(C)CCC=C(C)C` (stereo not drawn): the outcome in [1], in test [2] and in test [9] was inactive.
